Molecules are shown by their SMILES. About 800 (1.6%) of roughly 50,000 compounds showed an effect of 50% or more. Only a selection was taken, and strong results are over-represented in it overall.

For this assay, the target named is Bcl-2-like protein 10 (Homo sapiens) (UniProt Q9HD36). The assay can be described thus: Phenotype converters, Bcl-B/TR3 peptide binding displacement, primary biochemical FP (AID 1240).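 Note: 0% = Bcl-B with tracer peptide and DMSO and 100% = tracer peptide lacking Bcl-B.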 The settings on record: GST-Bcl-B / FITC-TR3 peptide fluorescence polarization; stronger effect = higher value; compound at 3.75 mg/L. For orientation: In fluorescence polarisation assays a small probe gives low polarisation when free and higher when bound to something large.
Sequence of Bcl-2-like protein 10 (Homo sapiens) (Q9HD36 whole entry, looked up): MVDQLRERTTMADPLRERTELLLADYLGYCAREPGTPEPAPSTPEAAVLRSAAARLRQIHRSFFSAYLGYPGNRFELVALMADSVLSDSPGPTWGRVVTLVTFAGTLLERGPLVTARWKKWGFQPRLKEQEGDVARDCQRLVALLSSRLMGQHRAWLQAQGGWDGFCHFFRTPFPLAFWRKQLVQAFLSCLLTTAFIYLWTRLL
`COc1ccc(C2Nc3ccccc3NC3=C2C(=O)CC(c2ccccc2)C3)c(OC)c1` (stereo not given): the displacement was 5.9%.

With `CCOC(=O)C1=C(c2ccccc2)N=c2s/c(=C\c3ccco3)c(=O)n2C1c1cccc(OC)c1OC` (stereo not given), the displacement worked out at 76.4%. Consider `COC(=O)c1sc(NC(=O)c2c(-c3c(Cl)cccc3Cl)noc2C)c(C#N)c1C`, for which the displacement was 3.1%. As for `CC1(C)Cc2ccccc2C(N/N=C/c2ccc(Cl)cc2)=N1`, the displacement was found to be -3.6%. Then `Cc1ccc(Cl)cc1NC(=O)C(=O)NCc1ccco1`, with -13.4%; and `Cc1ccc(S(=O)(=O)/N=C(/NC(=S)N2CCOCC2)c2ccccc2)cc1`, with -5.4%; and `Cc1cc(/C=C2/SC(=O)NC2=O)c(-c2ccccc2)n1-c1ccccc1`, with -9.6%. On to `COc1ccc(Cc2noc(-c3ccccc3C)n2)cc1`, for which the displacement came out at -6.7%.

For `CCCCOc1ccc(NC(=O)CSc2nnc(N)s2)cc1`, the displacement was -16.9%. The same measure for `CC(=O)c1cccc(N2C(=O)C3CCCCC3C2=O)c1` (stereo not given): -12.9%; for `COc1ccc(/C=C2\N=C(c3cccc(OC)c3)OC2=O)cc1`: -1.7%. Turning to `O=C(CCN1C(=O)/C(=C/c2ccc(Cl)cc2)SC1=S)Nc1nccs1`, the displacement turned out to be 14.9%. Then `O=c1oc2ccc(Br)cc2cc1-c1nc(-c2ccc([N+](=O)[O-])cc2)cs1`, with -7.2%; and `O=C(CCCN1C(=O)/C(=C\c2cccs2)SC1=S)Nc1ccccn1`, with 13.2%. The same measure for `O=C(Nc1ccccn1)c1cc(-c2ccc(Cl)c(Cl)c2)nc2ccccc12`: 10%.

As to `COc1ccc(C(=O)N2CCN(Cc3cccc4ccccc34)CC2)cc1OC`, the displacement was found to be -5.2%.

As to `O=C1NC(=S)S/C1=C/c1ccc(Oc2ccc(C(F)(F)F)cc2[N+](=O)[O-])c(Cl)c1`, the displacement came out at 2.8%.

With `O=C(NCc1cccnc1)c1cccc(S(=O)(=O)N2CCCCC2)c1`, the displacement worked out at 2.2%. The same measure for `C=CCOc1c(Br)cc(/C=C2/N=C(c3ccccc3)OC2=O)cc1OC`: -4.9%; for `COc1ccc(CCNC(=O)C(=O)Nc2ccc3c(c2)OCCO3)cc1OC`: 3.4%; for `COc1cc(C)nc(Nc2nc(C)c3ccc(C)cc3n2)n1`: 13.2%. Then `O=C(Cc1ccc(Br)cc1)N1CCN(c2ccccc2)CC1`, with 9.8%.

Regarding `Oc1c(C=Nc2cccc3nsnc23)sc2ccccc12`, the displacement worked out at -12.3%. On to `CN1C(=O)NC(=O)/C(=C/c2ccc(-c3ccc(Cl)cc3Cl)o2)C1=O`, for which the displacement was 72.6%. Then `CCCC1=NN2C(=N)/C(=C/c3ccc(OCc4ccc(F)cc4)c(OCC)c3)C(=O)N=C2S1`, with -6.7%; and `Cc1ccc(N2C(=O)NC(=O)/C(=C\c3ccc(-c4cccc([N+](=O)[O-])c4)o3)C2=O)cc1`, with -5.9%; and `Cc1no[n+]([O-])c1COc1ccccc1/C=C1\N=C(c2ccccc2)OC1=O`, with -3.2%. As for `O=C(COc1ccccc1)Nc1ccc2nn(-c3ccc(Cl)cc3)nc2c1`, the displacement is 6.3%. As to `CCc1ccc(NC(=O)C(=O)NCc2ccccc2OC)cc1`, the displacement was 6.8%. For `N#CC(C#N)=Cc1ccc(-c2cc(Cl)ccc2Cl)o1`, the displacement amounted to 93.5%. The same measure for `CCN1CCc2c(sc(NC(=O)Nc3ccc(Cl)cc3)c2C(N)=O)C1`: 21.3%; for `CN(C)CCCNC(=O)/C=C/c1ccc(Cl)cc1`: 14%; for `COc1cc(/C=C2\SC(=NCc3ccccc3)N(Cc3ccccc3)C2=O)cc(Br)c1O`: -5.7%. The same measure for `Clc1ccc(OCCCN2CCCCC2)cc1`: -10%. Then `COc1cc(/C=C2\C=C(c3ccc(Cl)cc3)OC2=O)cc(Br)c1OC`, with -9.5%; and `Oc1ccccc1C=Nc1ccc2c(c1)ncn2CCn1cnc2cc(N=Cc3ccccc3O)ccc21`, with 115%. As to `CCOC(=O)C1=C(C)NC(=O)NC1c1cc(OC)c(OC)c(OC)c1` (stereo not given), the displacement turned out to be 9.3%. With `O=C(Nc1ccc(-c2nc3ncccc3o2)cc1)c1ccc(-c2cccc(Cl)c2)o1`, the displacement is 14.3%.

For the compound `O=C1OC(c2ccc(NC(=O)C(F)(F)F)cc2)(c2ccc(NC(=O)C(F)(F)F)cc2)c2ccccc21`, the displacement is 4.8%. The same measure for `CCOC(=O)C1=C(O)/C(=C/c2ccc(F)cc2)SC1=Nc1ccc([N+](=O)[O-])cc1`: 59.1%. In the case of `Cc1ccc(-c2ccccc2)n1-c1ccc(O)c(C(=O)O)c1`, the displacement is 20.4%. Then `O=C1c2ccccc2C(=O)c2c1cc(Cl)cc2N1CCCCC1`, with 2.8%.

Turning to `COc1ccc(NC(=O)CCN2C(=O)/C(=C/c3cccs3)SC2=S)cc1`, the displacement stood at 82.8%. In the case of `O=C(COc1ccccc1[N+](=O)[O-])Nc1cc(-c2nc3ccccc3o2)ccc1Cl`, the displacement came to 91.6%. For `O=C(COc1ccccc1[N+](=O)[O-])Nc1ccc2oc(-c3ccccc3Br)nc2c1`, the displacement is 5.2%. Take `Cc1ccc(-n2nc3cc(C)c(NC(=O)c4cccc(C)c4)cc3n2)cc1`: the displacement worked out at 85.1%. Then `O=C(NNC(=O)c1ccc2c(c1)OCO2)NC1CCCCC1`, with 10.1%. The same measure for `O=C1S/C(=C\c2ccc(Br)o2)C(=O)N1c1ccc(Cl)c(Cl)c1`: -3.9%; for `C=CCn1c(C)nc2c(cnn2-c2ccccc2)c1=O`: -0.7%; for `COc1cc(/C=C2\C=C(c3ccc(Cl)cc3)OC2=O)c([N+](=O)[O-])cc1OC`: -11.8%. For `Cc1ccc(C(=O)N/C(=C/c2ccc(Br)cc2)C(=O)NN)cc1`, the displacement amounted to -31.6%.

`C/C(NCc1ccccc1)=C(\C#N)C(=O)NCc1ccccc1`: the displacement was -2.4%. In the case of `COc1cc2nc(-c3ccc([N+](=O)[O-])c(C)c3)oc(=O)c2cc1OC`, the displacement was -11.4%.

As to `CCOC(=O)C(C)Oc1ccc2c(C)c(CC)c(=O)oc2c1` (stereo not given), the displacement is -3.1%. Turning to `COc1ccc(N2C(=O)NC(=O)/C(=C/c3cccc(O)c3)C2=O)cc1`, the displacement was -6.3%. On to `O=C(N=Nc1c(O)[nH]c2ccc([N+](=O)[O-])cc12)c1cccc(Br)c1`, for which the displacement is 3.3%. The same measure for `COC(=O)CCN1C(=O)/C(=C/c2ccc(OCc3ccc(Cl)cc3)c(OC)c2)SC1=S`: 24.7%. `Cc1ccc2c(Cl)c(C(=O)NCC3CCCO3)sc2c1` (stereo not given): the displacement came out at -20.5%. Then `Cc1cc(NC(=O)c2cc(-c3ccccc3)nc3ccccc23)no1`, with 3.8%; and `CC1=C/C(=N/OS(=O)(=O)c2ccccc2)C=CC1=O`, with 28.6%; and `C/C(=N\NC(=O)c1ccccn1)c1ccc(F)cc1`, with -18.6%.

For the compound `COc1cccc(NC(=O)c2cc(Cl)ccc2Cl)c1`, the displacement was 11.1%. Take `Cc1ccc(N2C(=O)NC(=O)/C(=C\c3ccc(N(C)C)c(Br)c3)C2=O)cc1`: the displacement is 10.1%. The same measure for `O=C(COc1ccc2ccccc2c1)NCC1CCCO1` (stereo not given): 12.6%. The same measure for `COc1cccc(/C=C2\N=C(c3cccs3)OC2=O)c1OC`: 59.5%; for `COc1ccc(C(=O)Nc2sc(Cc3ccccc3)c(C)c2C(N)=O)cc1`: -16.5%; for `CC1=C(C(=O)OC(C)C)C(c2ccc(Cl)c(Cl)c2)N2C(=O)CCSC2=N1` (stereo not given): 15.3%. As for `Brc1ccc2c(c1)Nc1nc3nonc3nc1N2`, the displacement worked out at 3.9%. On to `CCN1C(=O)c2cccc3c(NC(=O)c4ccc(Cl)s4)ccc1c23`, for which the displacement was 11.6%. Consider `COC(=O)C1=C(C)NC2=C(C(=O)c3ccccc32)C1c1ccc(-c2ccc([N+](=O)[O-])cc2Br)o1` (stereo not given), for which the displacement stood at 46.9%.

For `O=C1CC(c2ccccc2)CC(O)=C1C=Nc1ccc(Br)cc1` (stereo not given), the displacement turned out to be -3.8%. The same measure for `NC(CC(=O)OC1CCCCC1)C(=O)OC1CCCCC1` (stereo not given): 74.3%. For `COc1ccc(C)cc1NC(=O)CN(Cc1ccccc1)S(=O)(=O)c1ccc(OC)c(OC)c1`, the displacement was -46.5%.

For the compound `Cc1ccc(-c2nc(-c3cc4cc([N+](=O)[O-])cc(Br)c4oc3=O)cs2)c(C)c1`, the displacement was 95.2%. As to `Cc1cc(/C=C2\C(=O)NC(=S)N(c3ccc(Br)cc3)C2=O)c(C)n1C`, the displacement was -2.4%. Then `O=C(c1cccc(F)c1)N1CCN(c2ccc([N+](=O)[O-])cc2)CC1`, with 118%; and `Clc1ccccc1COc1cccc(/C=N/Nc2nc(N3CCOCC3)nc(N3CCOCC3)n2)c1`, with 2.6%. For the compound `Cc1c(Cl)cccc1-c1ccc(/C=N/N=C2\NC(=O)CS2)o1`, the displacement was determined as 133%. On to `CC(C)=N/N=C1/NC(=O)C(CC(=O)Nc2ccc(C)cc2C)S1` (stereo not given), for which the displacement turned out to be -0.5%.

For `O=C(Cn1cc(/C=C2\NC(=S)NC2=O)c2ccccc21)Nc1ccccc1`, the displacement was -41.9%. The same measure for `O=C(NCc1ccccc1)C(O)(c1ccc(F)cc1)c1ccc(F)cc1`: -12.1%; for `CCOC(=O)c1ccc(Nc2nc3nonc3nc2NC(C)C)cc1`: -7.1%.

Turning to `Cn1c(=O)cc(-c2ccccc2)c2cc(Cl)ccc21`, the displacement is 14.7%.

Regarding `CCOC(=O)C1=C(C)N=c2s/c(=C\c3ccc(OC)c(OC)c3OC)c(=O)n2C1c1ccccc1` (stereo not given), the displacement is 210%.

Regarding `CCOC(=O)C1=NNC2C(=O)N(c3ccc(C)c(C)c3)C(=O)C12` (stereo not given), the displacement amounted to 4.5%. The same measure for `CC(O)c1cccc(NC(=O)c2nn3c(c2Cl)NC(c2ccco2)CC3C(F)(F)F)c1` (stereo not given): -0.1%; for `CCOC(=O)c1sc(NC(=O)c2ccc(Cl)cc2Cl)nc1C`: 17%. With `COc1ccc(C2C(C(=O)c3cccs3)=C(O)C(=O)N2c2nncs2)cc1OC` (stereo not given), the displacement is 84.6%.

For `O=C1OC(c2ccccc2F)=N/C1=C\c1cccc2ccccc12`, the displacement was 78.4%. In the case of `COc1ccccc1-c1coc2c(CN3CCN(C)CC3)c(O)ccc2c1=O`, the displacement is -1.3%.

On to `COc1ccc(-c2nn(-c3ccccc3)cc2/C=C2\N=C(c3ccccc3)OC2=O)cc1[N+](=O)[O-]`, for which the displacement was found to be 93.8%. The same measure for `COc1ccccc1OCCOc1ccc(/C=C2/SC(=S)N(C)C2=O)cc1`: 3.9%; for `O=C(c1ccc(N2CCN(C(=O)c3ccc(F)cc3F)CC2)cc1)c1cccc(F)c1`: 72.1%; for `Cc1occc1C(=O)NC1CCCCCC1`: -13.4%.

As to `Nc1ccc2c(c1)C(=O)c1ccccc1C2=O`, the displacement was determined as 6.9%.

The values are drawn from PubChem BioAssay AID1240 (Sanford-Burnham Center for Chemical Genomics, 2008).
